VDR inhibitor: blocks the human vitamin D receptor; P11473; VDR-SRC2-3 peptide fluorescence polarization, 2 h; Potency, µM, for the others: max response, negative = inhibition, actives largely listed as inhibitors; hit rate 0.93% among 400,000; AID 504847; also: % is scaled to controls: 0 for no effect and ±100 for the full control effect
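VDR–SRC2-3 interaction, FP format. Cmpds 23 nl via pintool, brief spin, 2 h ambient incubation.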
PLK1 PBD block: PLK1 (human) polo-box domain binding inhibition. P53350. Plk1 PBD binding of FITC phosphopeptide, fluorescence polarization. Potency, µM, for inactives: max response, negative = inhibition, actives largely listed as inhibitors. hit rate 2.8% among 360,000. AID 720504; also: series mostly up to about 57 µM; % is scaled to controls: 0 for no effect and ±100 for the full control effect; nearly all actives have a fitted effect of over 65% in size
Mito fusion act: mitochondrial division inhibition or fusion activation; S. cerevisiae fusion-defective mutant growth rescue, CellTiterGlo 48 h; Potency, µM (highest dose often 46.1 µM), inactives show at the highest dose growth rescue (activation), most hits filed as activators; hit rate 0.23% among 320,000; also: % of control where 0% means no effect; nearly all actives have a fitted effect of over 45% in size
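Read-out: ATP-based luminescence (CellTiterGlo, 10 min ambient) reporting growth of fusion-defective ts yeast after 48 hours at 37C on glycerol/ethanol YPEG medium in the presence of compound.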
PKM2 activator: increases activity of human pyruvate kinase M2; Potency, µM (top dose mostly 57.5 µM), inactives show at the highest dose activation, hits mostly activators; purified PKM2, Kinase-Glo ATP luminescence, activation; response scale: 0% is enzyme alone, no compound; AID 1631; hit rate 0.34% among 260,000; also: % is scaled to controls: 0 for no effect and ±100 for the full control effect; nearly all actives have a fitted effect of over 55% in size
Target sequence (P14618 whole entry, looked up): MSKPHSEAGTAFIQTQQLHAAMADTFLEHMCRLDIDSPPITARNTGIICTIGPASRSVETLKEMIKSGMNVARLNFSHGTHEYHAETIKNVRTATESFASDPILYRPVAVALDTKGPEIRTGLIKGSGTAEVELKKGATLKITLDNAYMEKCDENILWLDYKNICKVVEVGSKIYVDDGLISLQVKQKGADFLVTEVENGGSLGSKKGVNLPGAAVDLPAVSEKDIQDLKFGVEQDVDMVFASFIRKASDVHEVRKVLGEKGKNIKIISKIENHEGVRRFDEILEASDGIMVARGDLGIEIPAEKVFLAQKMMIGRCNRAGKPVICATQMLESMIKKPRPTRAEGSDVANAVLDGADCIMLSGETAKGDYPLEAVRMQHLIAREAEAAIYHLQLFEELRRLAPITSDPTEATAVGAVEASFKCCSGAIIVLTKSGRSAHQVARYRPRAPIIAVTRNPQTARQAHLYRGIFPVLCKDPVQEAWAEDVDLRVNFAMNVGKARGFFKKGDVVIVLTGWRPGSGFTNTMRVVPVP
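ATP formation by purified human PK-M2, quantified via coupled luciferase luminescence after 1 h at room temperature with 0.1 mM ADP and 0.5 mM PEP final.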
GCN5L2 inh: GCN5L2 (KAT2A) acetyltransferase inhibition; Q92830; GCN5L2 HAT assay, ThioGlo1 CoA-SH fluorescence; Potency, µM (titrated, usually from 58.9 µM), for inactives: top-dose activity change, negative = inhibition, hits mostly inhibitors; hit rate 0.21% among 390,000; also: % is scaled to controls: 0 for no effect and ±100 for the full control effect
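Preincubate 20nM GCN5L2 with compound 15 min, RT → add 50uM ThioGlo1 + 75uM H3(1-25) + 70uM acetyl-CoA → read fluorescence 0 and 20 min. Primary qHTS; fluorescent artifacts likely.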
GLS inh: inhibitors of human glutaminase (GLS); O94925; GLS enzymatic activity, qHTS titration; Potency, µM (titrated, usually from 45.5 µM), for the others: at the highest dose activity change, negative = inhibition, actives largely listed as inhibitors; hit rate 0.21% among 410,000; also: % is scaled to controls: 0 for no effect and ±100 for the full control effect
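Compounds were pin-transferred onto hKGA, after which L-glutamine (1 mM solution) and a detection mix of glutamate oxidase, HRP and Amplex Red were added. Initial and 30 min RT fluorescence reads were collected.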
TbPYK confirm: Trypanosoma brucei pyruvate kinase inhibition, cherry-pick confirmation; shares compounds with PLK1 PBD block; recombinant TbPYK, Kinase-Glo ATP luminescence; Potency, µM (series often up to 76.9 µM), inactives show at the highest dose activity change, negative = inhibition, hits mostly inhibitors; hit rate 67% among 890; AID 720569; also: % is scaled to controls: 0 for no effect and ±100 for the full control effect; nearly all actives have a fitted effect of over 70% in size
TbPYK orthogonal: TbPYK inhibition, orthogonal confirmation; Potency, µM (titrated, usually from 76.9 µM), inactives show at the highest dose activity change, negative = inhibition, usual class: inhibitors; shares compounds with PLK1 PBD block; hit rate 62% among 890; recombinant TbPYK, ADP-Glo luminescence, 60 min; also: % is scaled to controls: 0 for no effect and ±100 for the full control effect; nearly all actives have a fitted effect of over 75% in size
Starred values were filed as active, the others as inactive; ? = inconclusive; nt = no result shown; [ ] = dose if it differs, or a comment. Most compounds without a hit are left out; they make up all but 3.4% or so of the library. Calls follow the shape of the dose curve; as a rule, active = well fitted curve in the direction sought with a large enough effect; inconclusive = small, poorly fitted or top-dose-only effect, or another doubt; inactive = no such curve, though single readings can be large; an effect the other way counts as inactive or inconclusive. Potency is read from the fitted curve at half-maximal effect.

SMILES | VDR inhibitor | PLK1 PBD block | Mito fusion act | PKM2 activator | GCN5L2 inh | GLS inh | TbPYK confirm | TbPYK orthogonal
CCOc1ccc(Oc2ccc(NC(=O)CSc3nncn3C)cc2)cc1 | -23% | -9% | 4% | nt | -2% | 4% | nt | nt
Cc1onc(-c2c(F)cccc2Cl)c1C(=O)N1CCCc2ccccc21 | 26% | -2% | 6% | 2% | -1% | 5% | 8.9µM* | 7.9µM*
C=C1C=CS(=O)(=O)N(C(C)C(=O)OC)C1 (stereo not given) | -9% | nt | nt | nt | nt | nt | nt | nt
O=S(=O)(NCCC1=CCCCC1)c1cccc(S(=O)(=O)N2CCOCC2)c1 | -27% | 2.7µM* | 21% | 6% | -4% | ? | 0% | -6%
Cc1onc(-c2ccccc2Cl)c1C(=O)N1CCCc2ccccc21 | -12% | -6% | -1% | -2% | -2% | -1% | 7.9µM* | 8.9µM*
O=C(CCN1CCc2ccccc2C(c2ccccc2)C1)c1ccc2c(c1)OCCO2 (stereo not given) | ? | 3µM* | -1% | 0% | -12% | ? | ? | ?
Oc1ccc(CNc2cccc(F)c2F)c2cccnc12 | nt | nt | 1% | nt | -2% | nt | nt | nt
COc1cccc(CN2CCN(C(=O)c3cccc(OC)c3)CC2)c1 | -3% | -1% | -1% | -5%[11.5 µM] | 0% | -4% | nt | nt
CC(=O)c1ccc(-c2c(CCO)sc3ccccc23)cc1 | nt | 1% | nt | nt | nt | 4% | nt | nt
c1ccc(C[n+]2csc3ccccc32)cc1 | 40µM* | 3.8µM* | 4% | 26% | -13% | 36% | ? | 14µM*
C=CCOc1ccc(/C=C2/C(=O)ON=C2C)cc1OC | -14% | 2.4µM* | -7% | nt | 27% | 20% | 13µM* | ?
CCCCCC(O)C=CC1C(O)CC(O)C1CC=CCCCC(=O)O (stereo not given) | nt | 1% | nt | nt | nt | 0% | nt | nt
N#Cc1ccc(S(=O)(=O)N2CCN(c3nc(-c4ccccc4)nc4ccccc34)CC2)cc1 | -19% | nt | nt | nt | nt | nt | nt | nt
Cc1ccc(NC(=O)c2ccc(-c3ccccc3)s2)cc1 | 1% | nt | nt | nt | -5% | -10% | nt | nt
CCC(C(=O)NCCc1ccc(OC)cc1OC)n1nc(C)n2c(cc3occc32)c1=O (stereo not given) | 23% | -21% | 4% | nt | -19% | -5% | nt | nt
COCCn1nnnc1C(c1cc2cc(OC)c(OC)cc2[nH]c1=O)N1CCN(c2ccc(O)cc2)CC1 (stereo not given) | 2% | ? | -1% | -21% | -1% | -19% | 6.3µM* | 16µM*
CC1=CC(=O)C(Sc2ccc(C)cc2)=CC1=O | nt | 0.84µM* | nt | nt | nt | ? | 1.3µM* | 2.5µM*
Cc1cccc(N2C(=O)C=CC2=O)c1 | 50µM* | 30µM* | nt | nt | nt | 8% | ? | ?
c1ccc(-c2n[nH]c3c2oc2ccccc23)cc1 | 4% | nt | nt | nt | 2% | nt | nt | nt
CC(=O)c1sc(NCc2ccc(C)cc2)nc1C | 24% | -23% | 3% | nt | 0% | -2% | nt | nt
Nc1cc(=O)[nH]c(SCC(=O)N2CCCc3ccccc32)n1 | 4% | -4% | -4% | 4% | 1% | -6% | nt | nt
O=C(O)Cc1ccc2sc(-c3ccccc3)nc2c1 | -6% | 0% | -2% | -25% | -4% | 7% | 32µM* | 7%
C[C@@H]1O[C@@H](O[C@@H]2[C@@H](O)[C@H](OCCc3ccc(O)c(O)c3)O[C@H](CO)[C@H]2OC(=O)/C=C/c2ccc(O)c(O)c2)[C@H](O)[C@H](O)[C@H]1O | -14% | 0% | nt | nt | -3% | ? | 32µM* | ?
COC(=O)c1ccc(CN(C)S(=O)(=O)c2cccs2)cc1 | -1% | -6% | -4% | 2% | -2% | 5% | nt | nt
CCOC(=O)/C=C/C(=O)OCC(=O)Nc1c(Cl)cccc1Cl | ? | -27% | 9% | 19% | -7% | 6% | nt | nt
SMILES | VDR inhibitor | PLK1 PBD block | Mito fusion act | PKM2 activator | GCN5L2 inh | GLS inh | TbPYK confirm | TbPYK orthogonal
CCOC(=O)/C(=C\c1ccc(C)cc1)NC(=O)c1ccccc1 | 1% | -1% | -5% | 3% | 7% | -1% | nt | nt
Oc1ccc(N2CCN(Cc3nc4ccccc4[nH]3)CC2)cc1 | 3% | -7% | -2% | 2% | -4% | 9% | 18µM* | 28µM*
CC(=O)N1CCc2cc(Br)cc(S(=O)(=O)CCC(=O)N3CCN(c4ccccc4Cl)CC3)c21 | -1% | nt | nt | nt | 0% | -1% | nt | nt
CCN(CC)C(=S)Sc1c(-c2ccccc2)c2cc(Cl)ccc2[nH]c1=O | ? | ? | 1% | 2% | -5% | -14% | ? | 14µM*
COC(=O)CSc1nnc(C)c(=O)[nH]1 | 6% | -7% | -7% | 1% | -2% | 2% | nt | nt
CCCNC(=O)c1ccc(C2SCC(=O)N2Cc2ccccc2)cc1 (stereo not given) | -1% | -1% | 7% | -6% | 4% | 2% | nt | nt
COc1cc2c(cc1OC)CN(C(=O)CSC1=NCCS1)CC2 | nt | -1% | nt | nt | nt | -1% | nt | nt
C=CCNC(=S)NNC(=O)c1cccn(Cc2ccc(Cl)cc2Cl)c1=O | -5% | -16% | 4% | 2% | ? | -23% | 0.89µM* | 2.8µM*
Cc1c(-c2ccccc2)nc2ccccc2c1C(=O)O | -1% | -3% | 3% | -6% | -5% | 1% | nt | nt
COc1ccc(-c2ccc(C(=O)C3CC3)cc2)cc1 | 2% | -12% | -5% | nt | -12% | 7% | nt | nt
Cc1nnc(N2CCN(c3ccccc3)CC2)[nH]c1=O | -18% | 3µM* | -2% | ? | -3% | -48% | 3% | -3%
CC1(C)Cc2c(c(N3CCOCC3)nc3sc(C(=O)Nc4cccc(Cl)c4)c(N)c23)CO1 | -7% | ? | 3% | -1% | -2% | 9% | 1.1µM* | 3.5µM*
CC(C)C[C@H](NC(=O)c1ccc(NCc2cnc[nH]2)cc1-c1cccc2ccccc12)C(=O)O | 0% | nt | nt | nt | -13% | nt | nt | nt
CCCCC(=O)N(c1ccc2oc(C)c(C(C)=O)c2c1)S(=O)(=O)c1ccc(F)cc1C | 11% | nt | nt | nt | 1% | 2% | nt | nt
COCCNC(=O)C1CCC(CNS(=O)(=O)c2c(C)cc(C)cc2C)CC1 (stereo not given) | -17% | -9% | -15% | nt | -13% | -2% | nt | nt
CCCCOc1ccccc1CC1C(=O)Nc2ccc(Br)cc21 (stereo not given) | 10% | nt | nt | nt | -15% | nt | nt | nt
Brc1ccc2nc(C3CCCCC3)c(CC3CCCCC3)n2c1 | nt | 4% | nt | nt | nt | ? | nt | nt

Bioassay records (PubChem)
